Assay results taken from PubChem BioAssay AID493169 (National Center for Advancing Translational Sciences (NCATS), 2011).
Inconclusive results are not listed. Values without a mark were called inactive. Activity calls are given as the source filed them. The call rests on the fitted dose curve; in most records, active means well fitted inhibition curve with a large enough effect; inconclusive means small, poorly fitted or top-dose-only effect; inactive means flat fitted curve, though single readings scatter.

Assay: CHOP2 Reporter Counterscreen Assay for Inhibitors of Ubiquitin-specific Protease USP2a;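 further: activated enterokinase alone at 50 pM in a cell-free format rather than USP2a or CHOP2; nearly all actives have a fitted effect of over 55% in size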
Settings: purified enterokinase, fluorogenic substrate, 485/531 nm; series mostly up to 38.3 µM; activity change, negative = inhibition: at the top concentration
Procedure, shortened: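 Fluorescence (485/531 nm) read 10 min after adding 25nM reporter substrate to 50 pM activated EK preincubated 30 min RT with compound; Tris pH 8.0/CaCl2/CHAPS buffer. Data normalized to buffer-alone inhibition; concentration-response curves fitted.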
On the % scale 0 is the no-effect control and ±100 the full control effect; potency means the concentration at half of the fitted maximal effect.

Structure (SMILES) | activity change, negative = inhibition | Potency
O=C1CCCc2nc(N3CCN(c4ccccc4)CC3)ncc21 | 3.25% | 
CC1(C(=O)O)Sc2[nH]c(=O)sc2C2c3ccccc3OC(=O)C21 (centres undefined) | -1.3% | 
Cc1c(O)c(CN2CCCC2)cc2c3c(c(=O)oc12)CCC3 | 1.28% | 
COc1ccccc1-c1nnc(SCC(=O)Nc2nc(-c3ccccc3)cs2)n1C | -2.53% | 
N=C1/C(=C\c2ccc(-c3cccc(Cl)c3)o2)C(=O)N=C2SC=C(c3ccccc3)N12 | -29.9% | 
Cc1ccc([C@H]2C(C(=O)O)=CC[C@@H](c3ccc(Cl)cc3)N2S(=O)(=O)c2ccc(C)cc2)cc1 | -10.9% | 
O=C(N/N=C/c1ccc(-c2ccc(S(=O)(=O)Nc3ncccn3)cc2)o1)c1cc2ccccc2cc1O |  | 3.98 µM (active)
CCOC(=O)c1[nH]c2ccc(OC)cc2c1NC(=O)CCN1CCC(C)CC1 | 4.08% | 
O=C(/C=C1\NC2(CCCC2)Cc2ccccc21)C(=O)N/N=C/c1ccc(O)c(O)c1 |  | 4.47 µM (active)
COc1ccc(/C=C(\NC(=O)c2ccc(OC)c(OC)c2)C(=O)N2CCN(C)CC2)cc1 | -1.05% | 
O=C(CSc1nccc(=O)[nH]1)N1N=C2/C(=C/c3ccco3)CCCC2C1c1ccco1 (centres undefined) |  | 8.91 µM (active)
Cc1noc(NS(=O)(=O)c2ccc(N3CC(O)=C(c4ccccc4)C3=N)cc2)c1C | 0.63% | 
NS(=O)(=O)c1ccc(NC(=O)/C=C/c2cn(-c3ccccc3)nc2-c2cccc(Cl)c2)cc1 | -9.99% | 
C=CC[C@H](CC(=O)N[C@H](CO)Cc1ccccc1)C(=O)N[C@@H](COC(=O)[C@@H](CC=C)CC(=O)OC(C)(C)C)Cc1c[nH]c2ccccc12 | 0.391% | 
